Calpain2 inh: inhibitors of pig calpain II, primary screen, biochemical, fluorogenic peptide substrate, 1536-well | actives 0.37% (n = 220,000) | purified calpain II, 30 min | inhibition, % at 16 µM;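 active means inhibition above about 50%, limit read from the data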
Furin inh: human furin inhibitors, primary screen, biochemical, fluorescence intensity; P09958; purified furin, fluorogenic substrate cleavage; inhibition, % at 20 µM or 30 µM; actives 0.061% (n = 220,000); in the data active means inhibition above about 25%
Target sequence (P09958 108-714 limits assumed): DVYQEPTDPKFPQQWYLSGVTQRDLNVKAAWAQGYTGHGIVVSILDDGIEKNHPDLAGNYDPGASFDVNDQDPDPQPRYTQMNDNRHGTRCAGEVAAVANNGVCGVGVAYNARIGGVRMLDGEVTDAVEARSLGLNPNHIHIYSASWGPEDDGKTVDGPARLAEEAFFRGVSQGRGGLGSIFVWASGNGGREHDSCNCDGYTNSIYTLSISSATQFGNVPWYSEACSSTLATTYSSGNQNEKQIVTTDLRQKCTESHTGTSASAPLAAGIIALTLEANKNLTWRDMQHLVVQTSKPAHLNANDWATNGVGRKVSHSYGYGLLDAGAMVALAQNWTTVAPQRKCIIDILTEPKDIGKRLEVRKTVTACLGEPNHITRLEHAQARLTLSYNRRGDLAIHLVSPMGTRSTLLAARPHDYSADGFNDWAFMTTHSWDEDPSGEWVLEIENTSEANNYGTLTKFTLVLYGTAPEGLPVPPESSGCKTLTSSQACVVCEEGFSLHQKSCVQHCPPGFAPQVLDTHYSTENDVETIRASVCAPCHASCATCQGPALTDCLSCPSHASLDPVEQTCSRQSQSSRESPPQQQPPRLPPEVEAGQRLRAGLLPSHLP
EP2 antag: human EP2 receptor antagonists, primary screen, TR-FRET cAMP, C6 glioma cells; Prostaglandin E2 receptor EP2 subtype (Homo sapiens), P43116; inhibition, % at 25 µM; actives 0.52% (n = 260,000); C6 glioma cells expressing human EP2; cells stimulated with saturating PGE2;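 active means percent inhibition above 40 after rounding to a whole number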;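 further: rat C6 glioma host cells with rolipram phosphodiesterase inhibitor present; the protocol text gives 20 µM as final concentration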
EP2 mod: EP2 receptor modulators, cAMP readout, primary screen, cell-based, HTRF cAMP, PGE2 stimulation; Prostaglandin E2 receptor EP2 subtype (Homo sapiens), P43116; EP2-expressing cells, cAMP HTRF FRET, PGE2 co-stimulation; induction, % at 25 µM; actives 0.83% (n = 260,000); AID 940, 2007;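 active means compounds whose cAMP rise, as percent of the full-agonist control response, exceeds 60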;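 further: rat C6 glioma line stably carrying human EP2 under a CMV promoter; the protocol text gives 20 µM as final concentration; 100% = response of wells given 1 µM PGE2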
Efa HMGR inh: inhibitors of E. faecalis class II HMGR, primary screen, biochemical, Enterococcus faecalis. purified E. faecalis HMGR, NADPH absorbance 340 nm kinetic. AID 1066, 2008. inhibition, % at 10 µM. HMG-CoA reductase (Enterococcus faecalis, mvaE). actives 0.41% (n = 190,000);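 active means inhibition above a set limit, the median over all tested compounds plus 3 SD, cut at about 9.5% in these data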;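 further: enzyme runs in reverse so mevalonate oxidation gives rising NADPH absorbance; 0% = complete reaction with DMSO and 100% = background rate lacking mevalonate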
An asterisk follows results filed as active; · = no result shown; ! = not active in a repeat. Compounds with a hit are over-represented: about 1.9% of the library has one in this group of screens.

SMILES	Calpain2 inh	Furin inh	EP2 antag	EP2 mod	Efa HMGR inh
CCC(NC(=O)c1cnc(SC)nc1)c1ccc(F)cc1 (stereo not drawn)	·	·	3.2	-10.8	·
C[C@H]1CC(C)(C)C[C@@](OCCN2CCCCC2)(c2ccccc2)C1	·	·	53.4*	6.8	·
CCOc1ccc(C=C2C(=O)NC(=S)NC2=O)cc1O	·	·	9.0	-66.8	·
CCCn1c(=O)c(C(=O)NCCCCl)c(O)c2ccccc21	·	·	19.4	70.4*	·
CCN1CCN(c2ccc(NC(=O)c3ccc([N+](=O)[O-])o3)cc2Cl)CC1	30.3	-1.7	115.9*!	-155.6	-5.7
C/C(Cl)=C\CSc1nc2c(c(=O)[nH]c(=O)n2C)n1Cc1cccc(C)c1	·	·	13.6	86.5*	·
COc1ccccc1-c1nnc(SCC(=O)Nc2cccc3ccccc23)n1Cc1ccco1	·	·	6.3	-19.4	·
COc1ccc(C2=Nn3c(nnc3-c3ccccn3)SC2)cc1OC	-4.1	-9.9	2.5	41.7	-1.0
C=CCn1c(=NC(=O)c2ccco2)sc2cc(C(=O)OCC)ccc21	-27.8	-13.5	40.6*	33.4	-8.3
Cc1cc(-c2ccc(Br)s2)nc(-n2cccc2)n1	6.8	-22.9	22.7	48.9	-3.4
N#Cc1cc2cc3c(cc2nc1SCC(=O)Nc1ccc2c(c1)OCCO2)OCCO3	·	·	22.9	58.0	·
O=C(Cn1c(SCC(=O)N2CCCc3ccccc32)nc2ccccc21)NC1CC1	·	·	10.1	-27.4	·
O=c1ccsn1Cc1ccccc1	-14.1	-20.8	65.1*	-43.0	-3.2
N#C/C(=C\c1cccs1)C(=O)c1ccccc1Cl	-19.5	4.1	113.0*	-57.8	·
Cn1c(NCc2ccccc2)nc2c1c(=O)n(Cc1ccccc1)c(=O)n2C	62.0*	-11.7	3.1	-41.7	0.8
COc1ccc(CNC2CCCC2)c(OC)c1OC	-4.7	-6.7	10.6	49.5	1.1
CNCc1ccccc1Sc1cc(O)ccc1O	9.9	-15.8	106.0*	-2.8	-4.7
CCn1c(N2CCC(C(=O)NC3CCCC3)CC2)nc2ccccc21	·	·	·	62.8*	·
CCOC(=O)Cc1csc(NC(=O)COc2cccc(C)c2)n1	2.9	-26.1	3.0	10.0	18.0*
NC(=O)c1ccc(N=Nc2c(O)c3ccccc3[nH]c2=O)cc1	19.4	-11.0	13.9	-21.5	·
O=C(COC(=O)c1ccc(Br)o1)Nc1ccc(S(=O)(=O)N2CCCC2)cc1	-16.4	-10.8	5.4	2.0	-8.5
O=C1OCc2ccc(NC(=O)C3CC3)cc21	-7.5	-19.4	8.2	-15.3	0.5
Brc1ccccc1C1CC(c2ccccc2)=Nc2ccccc2N1 (stereo not drawn)	-3.2	-18.5	6.5	47.6	0.5
Cc1cc(C)c2nc(C(F)(F)F)nc(N3CC(C)OC(C)C3)c2c1 (stereo not drawn)	-6.0	2.6	·	61.3*	-0.3
Cc1cccc(C2(c3cccc(C)c3)CC2C(=O)Nc2ccc([N+](=O)[O-])cc2O)c1 (stereo not drawn)	-44.6	-26.5	7.9	60.8*	-5.7
SMILES	Calpain2 inh	Furin inh	EP2 antag	EP2 mod	Efa HMGR inh
O=C(CCCSc1nc(-c2ccco2)cc(C(F)(F)F)n1)Nn1cnnc1	·	·	8.8	-40.6	·
CC(NC(=O)C(=O)NCc1cccnc1)c1ccccc1 (stereo not drawn)	·	·	10.1	-15.4	·
Cc1cc(C)c2c(c1)-c1cc(C)nn1C(c1ccc3c(c1)OCO3)N2 (stereo not drawn)	-201.4	-29.1	6.3	64.4*	-0.5
CC1CCc2c(sc3ncn4c(SCC(=O)c5ccccc5F)nnc4c23)C1 (stereo not drawn)	·	·	14.2	38.3	·
O=C1/C(=C/c2ccncc2)SC(=S)N1Nc1ccccc1	7.2	3.4	64.1*	-36.9	·
COc1cc(OC)cc(C(=O)Nc2ccc3c(c2)COC3=O)c1	59.7*	-19.5	9.7	5.9	-4.2
O=C(Nc1ccc(Cl)c(Cl)c1)OCCNC(=O)c1cccc(Cl)c1	65.1*	-22.1	13.4	-57.0	-3.3
COc1ccc(C2(C(=O)NC(C)Cc3ccccc3)CCOCC2)cc1OC (stereo not drawn)	·	·	6.8	-5.4	·
CCOc1ccc(OCC(=O)Nc2ccc(OC)cc2[N+](=O)[O-])cc1	18.4	-13.3	3.9	7.8	-5.9
CCOc1ccc(C(=O)NCC2CCCO2)cc1OCC (stereo not drawn)	-30.6	-20.1	11.2	-15.1	13.0*
CC(=O)Oc1ccc(N2C(=O)C3C(C2=O)C2(C)C=CC3(C)O2)cc1 (stereo not drawn)	·	·	135.8*	·	·
CC(NC(=O)/C(=C\c1ccco1)NC(=O)c1ccccc1Br)C(=O)O (stereo not drawn)	14.0	-21.2	2.9	25.3	10.4*
Cc1ccc(Cl)c(OCC(=O)OCC(=O)NC2CCCc3ccccc32)c1 (stereo not drawn)	-11.0	-18.5	19.3	8.3	12.6*
CC(C)CCC[C@@H](C)[C@@H]1CC[C@@H]2[C@H]3CC[C@H]4C[C@@H](N)CC[C@]4(C)[C@@H]3CC[C@]21C	·	·	40.5*	-16.7	·
O=C(CCCN1C(=O)/C(=C/c2ccccc2Cl)SC1=S)NNC(=O)c1ccccc1	-23.6	-14.7	6.6	-33.9	-2.5
CC1CCN(C(=O)C2c3ccccc3C(=O)N3CCc4ccccc4C23)CC1 (stereo not drawn)	10.1	-18.4	3.3	5.9	-7.4
CC(C)(C)c1nc(CN2CCCCC2)cc(CN2CCCCC2)c1O	8.1	-15.9	14.8	-1.4	-4.6
CCn1c(SCC(=O)NCc2ccccc2)nnc1-c1ccncc1	·	·	5.4	3.5	·
CN1CCN(S(=O)(=O)c2ccc(NC(=O)c3cccc(S(=O)(=O)N4CCCC4)c3)cc2)CC1	-8.5	-15.8	-1.5	-19.1	-3.4
COc1ccc(-c2cc(C(F)(F)F)nc(SCC(=O)Nc3ccc(OC)c(OC)c3)n2)cc1	·	·	14.8	-38.7	·
CC(NCCC(c1ccccc1)c1ccccc1)c1ccccc1 (stereo not drawn)	13.5	-16.7	13.8	15.8	18.9*
CC1=NOC(=O)/C1=C/c1ccc(-c2ccc(Cl)cc2)o1	-12.9	-12.9	184.5*	-44.7	-6.0
CCC(=O)Nc1cccc(NC(=O)c2ccc([N+](=O)[O-])o2)c1	·	·	97.7*	-101.0	·
CC(C)CCCC(C)C1CCC2C3C[C@@H](O)[C@@]4(O)C[C@@H](O)CC[C@]4(C)C3CC[C@]12C (stereo partly drawn)	·	·	10.0	10.2	·
COc1cccc(CC(=O)N2CCC(Cn3nc(-c4ccco4)ccc3=O)CC2)c1	·	·	·	-46.6	·
CCOC(=O)c1cc(-c2ccc(OC)cc2)n(CCC(=O)NC2CCN(Cc3ccccc3)CC2)c1C	-10.2	-30.4	5.5	-8.8	10.3*
Cc1c2cccc(Sc3ccccc3)c2c2c3c(cccc13)[S+](c1ccccc1)C2 (stereo not drawn)	·	·	42.2*	25.2	·
CCOc1ccc(/C(O)=C2/C(=O)C(=O)N(CC3CCCO3)C2c2ccc(C)o2)cc1 (stereo not drawn)	-5.0	6.9	12.9	35.1	4.3
